# In PubChem BioAssay (Tox21):
# Where “and” joins values, the source holds several entries; their conditions need not be identical. Equal entries are not always repeated. Results filed as inconclusive are left out. A call without a number means that no potency is given here. Where a structure was tested more than once in an assay, its records may differ in their call. Calls of active or inactive are those of the source. Unless noted, the call rests on the fitted dose curve; in most records, active means well fitted curve in the direction sought with a large enough effect in the repeat runs; inconclusive means weak or mixed curves; inactive means no such curve, though single readings can be large; an effect the other way counts as inactive or inconclusive.
# What was measured:
# [1] = qHTS assay to identify small molecule agonists of the TGF-beta/Smad signaling pathway (AID 1346859; active means well fitted activation curve with a large enough effect in the signal ratio in the repeat runs, not every such curve was filed as active; the % refers to the signal ratio; further: series mostly up to about 77 µM)
# How it was run: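 Each well held 4,000 SBE-bla HEK 293T cells incubated overnight before compound addition; 5 hr later the cleavable FRET substrate went on for 2 hr at room temperature, and fluorescence was read at two emissions.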
# [2] = target: Thyrotropin-releasing hormone receptor (Homo sapiens) (UniProt P34981); assay: qHTS assay to identify small molecule antagonists of the thyrotropin-releasing hormone receptor (TRHR) signaling pathway (AID 1346877; active means well fitted inhibition curve with a large enough effect in the repeat runs, not every such curve was filed as active; further: series mostly up to about 51 µM)
# How it was run: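 Cells (TRHR-HEK293) are plated and kept 18 h at 37 °C/5% CO2. A calcium-sensitive dye is added for 2 h, compound follows for 5 min at room temperature, and TRH is then given at 1 nM final.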
# [3] = target: Thyrotropin-releasing hormone receptor (Homo sapiens) (UniProt P34981); assay: qHTS assay to identify small molecule agonists of the thyrotropin-releasing hormone receptor (TRHR) signaling pathway (AID 1346891; calls by dose curve; further: series mostly up to about 58 µM)
# How it was run: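 Screening of agonists relied on calcium signalling in HEK293 cells expressing human TRHR: dye loading 2 h at 37 °C preceded compound addition and a 3-min fluorescence time course.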
# [4] = Human pregnane X receptor (PXR) small molecule agonists, qHTS cell viability counter screen (AID 1346977); further: nearly all actives have a fitted effect of over 50% in size; further: potency means the concentration at half of the fitted maximal effect
# How it was run: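 Tox21 qHTS format; PXR-Luc HepG2, 2,000/well, charcoal-stripped FBS 5%. Cpd exposure 24hr. Read: CellTiter-Fluor fluorescence, multiplexed with luciferase.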
# [5] = Caspase-3/7 induction in HepG2 cells by small molecules, qHTS assay (AID 1346978); further: nearly all actives have a fitted effect of over 15% in size
# How it was run: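 Caspase-3/7 induction was measured by Caspase-Glo 3/7 luminescence (30 min, room temperature) after a 17 hr compound exposure of wild-type HepG2 cells seeded at 2,000 per well and pre-incubated 5 hr.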
# [6] = Caspase-3/7 induction in CHO-K1 cells by small molecules, qHTS cell viability counter screen (AID 1346979); further: nearly all actives have a fitted effect of over 35% in size; further: potency means the concentration at half of the fitted maximal effect
# How it was run: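 CellTiter-Fluor viability check, qHTS format: wild-type CHO-K1, 16hr compound treatment, 1hr reagent incubation, fluorescence read.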
# [7] = Caspase-3/7 induction in CHO-K1 cells by small molecules, qHTS assay (AID 1346980); further: nearly all actives have a fitted effect of over 15% in size
# How it was run: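 Luminescent Caspase-Glo 3/7 read (30min, room temperature) quantified apoptosis induction. Cells were wild-type CHO-K1, treated with compound for 17hr at 37 C and 5% CO2.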
# [8] = Caspase-3/7 induction in HepG2 cells by small molecules, qHTS cell viability counter screen (AID 1346981); further: nearly all actives have a fitted effect of over 30% in size; further: potency means the concentration at half of the fitted maximal effect
# How it was run: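 Steps: seed 2,000 HepG2 cells per well; incubate 5 hr at 37 C; pin-add compounds in DMSO; incubate 16 hr; add CellTiter-Fluor; after 1 hr at 37 C and 5% CO2, read fluorescence.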
# [9] = target: Nuclear receptor subfamily 1 group I member 2 (Homo sapiens) (UniProt O75469); assay: Human pregnane X receptor (PXR) small molecule agonists, qHTS assay (AID 1346982); further: nearly all actives have a fitted effect of over 35% in size; further: potency means the concentration at half of the fitted maximal effect
# How it was run: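 Agonist mode qHTS: PXR-Luc HepG2 cells plated 5 hr before DMSO-dissolved compounds were pinned in, cultured 24 hr at 37 C, 5% CO2; ONE-Glo luminescence readout.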
# [10] = target: Cytochrome P450 2D6 (Homo sapiens) (UniProt P10635); assay: Cytochrome P450 Family 2 Subfamily D Member 6 (CYP2D6) small molecule antagonists: luciferase reporter qHTS assay (AID 1671196); further: nearly all actives have a fitted effect of over 50% in size; further: potency means the concentration at half of the fitted maximal effect
# How it was run: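 P450-Glo format: CYP2D6 converts a proluciferin substrate to luciferin in an NADPH-driven reaction lasting 1 h at room temperature. Light output, proportional to CYP2D6 activity, reflects interference by test chemicals.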
# [11] = target: Cytochrome P450 2C19 (Homo sapiens) (UniProt P33261); assay: Cytochrome P450 Family 2 Subfamily C Member 19 (CYP2C19) small molecule antagonists: luciferase reporter qHTS assay (AID 1671197); further: nearly all actives have a fitted effect of over 65% in size; further: potency means the concentration at half of the fitted maximal effect
# How it was run: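 Inhibition of CYP2C19 was scored from loss of luminescence in a P450-Glo proluciferin substrate assay, NADPH-started and run 1 h at 37C, with ketoconazole as positive control.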
# [12] = target: Cytochrome P450 2C9 (Homo sapiens) (UniProt P11712); assay: Cytochrome P450 Family 2 Subfamily C Member 9 (CYP2C9) small molecule antagonists: luciferase reporter qHTS assay (AID 1671198); further: nearly all actives have a fitted effect of over 50% in size; further: potency means the concentration at half of the fitted maximal effect
# How it was run: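 Enzyme-substrate mix preincubated with compound 10 min at room temperature; reaction started with NADPH regeneration solution, 1 h 37C. Luminescent luciferin product read after 20 min detection reagent.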
# [13] = target: Cytochrome P450 1A2 (Homo sapiens) (UniProt P05177); assay: Cytochrome P450 Family 1 Subfamily A Member 2 (CYP1A2) small molecule antagonists: luciferase reporter qHTS assay (AID 1671199); further: nearly all actives have a fitted effect of over 50% in size; further: potency means the concentration at half of the fitted maximal effect
# How it was run: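 Inhibition of CYP1A2 conversion of proluciferin to luciferin, detected by luminescence. Reaction run 1 h at room temperature with NADPH regeneration after brief compound preincubation.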
# [14] = target: Voltage-gated inwardly rectifying potassium channel KCNH2 (Homo sapiens) (UniProt Q12809); assay: Human Ether-a-go-go-Related Gene (hERG) channel small molecule antagonists: fluorescence cell-based qHTS assay (AID 1671200)
# How it was run: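 Kinetic two-minute fluorescence traces, sampled at 1 s, were collected following thallium stimulus of U2OS cells (1000 per well) that had been cultured overnight at 37 C and loaded with FluxOR II.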
# [15] = target: Cytochrome P450 3A4 (Homo sapiens) (UniProt P08684); assay: Cytochrome P450 Family 3 Subfamily A Member 4 (CYP3A4) small molecule antagonists: luciferase reporter qHTS assay (AID 1671201); further: nearly all actives have a fitted effect of over 50% in size; further: potency means the concentration at half of the fitted maximal effect
# How it was run: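 Proluciferin-to-luciferin conversion by CYP3A4, NADPH-regenerated, 1 h RT; luminescence read as RLU. Ketoconazole as control.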
# [16] = target: Nuclear receptor subfamily 1 group I member 2 (Rattus norvegicus) (UniProt Q9R1A7); assay: Rat pregnane X receptor (rPXR) activation by small molecules, qHTS assay (AID 1346983); details: rPXR luciferase reporter cells, One-Glo luminescence, 24 h; max activation: stronger effect = higher value; further: nearly all actives have a fitted effect of over 20% in size; further: potency means the concentration at half of the fitted maximal effect
# How it was run: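 Luminescent readout (One-Glo luciferase, 30 min room temperature) followed 24 hr compound treatment at 37 C of rPXR cells plated 2,000 per well and preincubated 5hr; qHTS format with compounds delivered in DMSO.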
# [17] = target: Nuclear receptor subfamily 1 group I member 2 (Homo sapiens) (UniProt O75469); assay: CYP3A4 induction through human pregnane X receptor (PXR) by small molecules, qHTS assay (AID 1346984); further: nearly all actives have a fitted effect of over 40% in size
# How it was run: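 Steps: seed DPX-2 cells, 5 hr at 37C; pin-transfer compounds; 24 hr at 37C; add Luciferin-IPA (3uM final), 3 hr at 37C; add One-Glo, 30 min RT; read luminescence.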
# [18] = target: Nuclear receptor subfamily 1 group I member 2 (Homo sapiens) (UniProt O75469); assay: Human pregnane X receptor (PXR) activation by small molecules, qHTS assay (AID 1346985); further: nearly all actives have a fitted effect of over 40% in size
# How it was run: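 DPX-2 cells (HepG2 co-transfected with a PXR response element and a CYP3A4-promoter luciferase construct) were seeded at 2,000 per well, rested 5 hr at 37C, then exposed to DMSO-dissolved compounds for 24 hr. Activation was read as luciferase luminescence.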
# Nuclear receptor subfamily 1 group I member 2 (Homo sapiens), sequence (O75469 whole entry, looked up): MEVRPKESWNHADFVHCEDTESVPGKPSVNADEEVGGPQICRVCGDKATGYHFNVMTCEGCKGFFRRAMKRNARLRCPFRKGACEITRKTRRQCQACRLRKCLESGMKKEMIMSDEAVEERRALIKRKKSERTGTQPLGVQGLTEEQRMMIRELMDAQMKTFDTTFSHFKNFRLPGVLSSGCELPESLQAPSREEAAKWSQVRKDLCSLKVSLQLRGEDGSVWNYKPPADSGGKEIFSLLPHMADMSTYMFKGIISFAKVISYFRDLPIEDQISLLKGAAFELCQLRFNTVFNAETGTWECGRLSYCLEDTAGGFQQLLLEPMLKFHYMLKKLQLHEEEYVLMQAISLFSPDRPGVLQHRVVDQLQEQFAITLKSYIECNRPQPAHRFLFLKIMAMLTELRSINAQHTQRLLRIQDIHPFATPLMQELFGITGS
# Cytochrome P450 2C19 (Homo sapiens), sequence (P33261 whole entry, looked up): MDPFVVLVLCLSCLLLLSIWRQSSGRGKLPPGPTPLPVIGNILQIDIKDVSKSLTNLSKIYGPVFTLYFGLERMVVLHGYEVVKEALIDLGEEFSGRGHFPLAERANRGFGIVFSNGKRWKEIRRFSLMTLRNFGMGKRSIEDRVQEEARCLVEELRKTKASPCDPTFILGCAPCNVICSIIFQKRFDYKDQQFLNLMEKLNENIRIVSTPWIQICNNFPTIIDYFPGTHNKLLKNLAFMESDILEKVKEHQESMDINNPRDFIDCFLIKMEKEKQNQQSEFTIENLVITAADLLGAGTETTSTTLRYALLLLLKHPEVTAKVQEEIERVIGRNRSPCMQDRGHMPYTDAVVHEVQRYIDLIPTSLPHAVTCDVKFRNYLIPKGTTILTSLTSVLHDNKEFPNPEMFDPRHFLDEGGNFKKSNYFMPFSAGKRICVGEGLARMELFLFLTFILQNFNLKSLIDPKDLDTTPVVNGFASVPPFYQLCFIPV
# Cytochrome P450 2D6 (Homo sapiens), sequence (P10635 whole entry, looked up): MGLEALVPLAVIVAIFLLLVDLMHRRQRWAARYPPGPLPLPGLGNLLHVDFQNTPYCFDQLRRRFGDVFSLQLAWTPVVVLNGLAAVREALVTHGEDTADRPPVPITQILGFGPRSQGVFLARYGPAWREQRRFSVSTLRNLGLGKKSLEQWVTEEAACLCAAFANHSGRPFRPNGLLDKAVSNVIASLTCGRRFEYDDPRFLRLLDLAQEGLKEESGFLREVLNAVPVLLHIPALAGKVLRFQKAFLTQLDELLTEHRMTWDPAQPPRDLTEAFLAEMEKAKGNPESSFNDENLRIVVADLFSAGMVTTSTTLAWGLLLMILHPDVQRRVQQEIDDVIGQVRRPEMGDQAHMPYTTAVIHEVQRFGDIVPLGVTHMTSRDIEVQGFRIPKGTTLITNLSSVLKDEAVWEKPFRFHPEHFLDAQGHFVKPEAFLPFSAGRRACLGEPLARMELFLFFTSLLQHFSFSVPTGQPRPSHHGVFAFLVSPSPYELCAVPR
# Cytochrome P450 3A4 (Homo sapiens), sequence (P08684 whole entry, looked up): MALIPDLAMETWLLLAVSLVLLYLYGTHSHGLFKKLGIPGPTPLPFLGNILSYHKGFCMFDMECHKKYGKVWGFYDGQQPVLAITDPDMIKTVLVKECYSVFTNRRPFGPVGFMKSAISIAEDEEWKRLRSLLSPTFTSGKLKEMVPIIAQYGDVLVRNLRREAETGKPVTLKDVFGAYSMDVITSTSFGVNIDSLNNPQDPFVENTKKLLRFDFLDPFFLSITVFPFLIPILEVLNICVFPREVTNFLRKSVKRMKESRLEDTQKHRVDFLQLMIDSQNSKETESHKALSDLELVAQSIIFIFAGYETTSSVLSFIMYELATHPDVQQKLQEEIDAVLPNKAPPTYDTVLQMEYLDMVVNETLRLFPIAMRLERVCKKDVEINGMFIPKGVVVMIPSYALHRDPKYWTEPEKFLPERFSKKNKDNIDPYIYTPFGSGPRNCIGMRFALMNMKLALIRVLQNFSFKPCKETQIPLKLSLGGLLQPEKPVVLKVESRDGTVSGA
# Cytochrome P450 1A2 (Homo sapiens), sequence (P05177 whole entry, looked up): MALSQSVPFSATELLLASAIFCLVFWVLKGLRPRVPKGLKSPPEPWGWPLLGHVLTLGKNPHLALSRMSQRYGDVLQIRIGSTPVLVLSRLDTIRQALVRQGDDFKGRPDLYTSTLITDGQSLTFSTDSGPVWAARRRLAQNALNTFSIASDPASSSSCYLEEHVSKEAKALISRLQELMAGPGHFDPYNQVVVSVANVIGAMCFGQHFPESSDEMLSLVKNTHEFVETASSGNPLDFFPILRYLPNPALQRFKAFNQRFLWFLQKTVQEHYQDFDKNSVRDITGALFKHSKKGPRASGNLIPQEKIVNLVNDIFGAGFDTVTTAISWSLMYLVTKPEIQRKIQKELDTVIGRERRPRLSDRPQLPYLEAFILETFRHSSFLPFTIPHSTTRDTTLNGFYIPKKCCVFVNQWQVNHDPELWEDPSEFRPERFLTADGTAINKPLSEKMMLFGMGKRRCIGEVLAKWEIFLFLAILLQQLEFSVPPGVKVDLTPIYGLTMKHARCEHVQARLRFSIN
# Voltage-gated inwardly rectifying potassium channel KCNH2 (Homo sapiens), sequence (Q12809 whole entry, looked up): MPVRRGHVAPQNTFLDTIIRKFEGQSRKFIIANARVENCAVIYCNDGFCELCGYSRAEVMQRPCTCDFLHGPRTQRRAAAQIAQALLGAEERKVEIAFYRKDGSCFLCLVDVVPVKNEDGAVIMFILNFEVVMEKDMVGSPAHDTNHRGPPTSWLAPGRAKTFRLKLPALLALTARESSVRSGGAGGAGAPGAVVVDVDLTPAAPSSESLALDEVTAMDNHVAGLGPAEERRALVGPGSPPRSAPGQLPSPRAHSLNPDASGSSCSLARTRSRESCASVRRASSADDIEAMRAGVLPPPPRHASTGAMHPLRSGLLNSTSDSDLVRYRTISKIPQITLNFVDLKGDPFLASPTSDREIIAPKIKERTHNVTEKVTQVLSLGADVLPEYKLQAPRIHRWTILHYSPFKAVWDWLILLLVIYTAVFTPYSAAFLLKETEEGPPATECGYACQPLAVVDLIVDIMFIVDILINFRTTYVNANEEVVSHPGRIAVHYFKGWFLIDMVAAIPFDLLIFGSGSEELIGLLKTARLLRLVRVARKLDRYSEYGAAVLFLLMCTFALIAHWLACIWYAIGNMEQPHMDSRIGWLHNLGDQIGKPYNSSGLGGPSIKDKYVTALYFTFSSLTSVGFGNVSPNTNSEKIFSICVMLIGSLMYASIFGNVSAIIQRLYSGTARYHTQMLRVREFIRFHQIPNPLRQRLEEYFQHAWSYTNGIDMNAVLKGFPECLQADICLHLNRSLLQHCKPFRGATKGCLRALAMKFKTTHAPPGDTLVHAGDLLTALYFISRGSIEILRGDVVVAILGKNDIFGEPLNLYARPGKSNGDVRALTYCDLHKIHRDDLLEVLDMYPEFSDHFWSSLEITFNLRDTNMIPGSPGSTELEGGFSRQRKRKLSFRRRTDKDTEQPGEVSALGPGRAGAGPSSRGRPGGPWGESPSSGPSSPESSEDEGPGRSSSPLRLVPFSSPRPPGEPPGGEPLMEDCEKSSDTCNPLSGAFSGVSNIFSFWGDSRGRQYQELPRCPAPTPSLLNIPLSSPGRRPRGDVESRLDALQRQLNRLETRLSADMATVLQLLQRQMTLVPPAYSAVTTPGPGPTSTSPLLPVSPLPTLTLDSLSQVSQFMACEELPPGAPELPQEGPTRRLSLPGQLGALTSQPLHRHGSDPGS
# Thyrotropin-releasing hormone receptor (Homo sapiens), sequence (P34981 whole entry, looked up): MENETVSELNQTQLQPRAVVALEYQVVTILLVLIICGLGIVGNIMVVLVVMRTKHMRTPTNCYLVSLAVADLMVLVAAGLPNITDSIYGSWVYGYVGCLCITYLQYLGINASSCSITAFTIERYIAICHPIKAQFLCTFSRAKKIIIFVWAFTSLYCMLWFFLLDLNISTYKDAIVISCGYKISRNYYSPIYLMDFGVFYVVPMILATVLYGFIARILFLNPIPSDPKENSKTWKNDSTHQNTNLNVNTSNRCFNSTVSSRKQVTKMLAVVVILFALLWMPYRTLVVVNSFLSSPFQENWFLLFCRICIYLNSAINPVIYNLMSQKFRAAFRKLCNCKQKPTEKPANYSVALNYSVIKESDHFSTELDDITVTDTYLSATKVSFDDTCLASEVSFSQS
# Nuclear receptor subfamily 1 group I member 2 (Rattus norvegicus), sequence (Q9R1A7 whole entry, looked up): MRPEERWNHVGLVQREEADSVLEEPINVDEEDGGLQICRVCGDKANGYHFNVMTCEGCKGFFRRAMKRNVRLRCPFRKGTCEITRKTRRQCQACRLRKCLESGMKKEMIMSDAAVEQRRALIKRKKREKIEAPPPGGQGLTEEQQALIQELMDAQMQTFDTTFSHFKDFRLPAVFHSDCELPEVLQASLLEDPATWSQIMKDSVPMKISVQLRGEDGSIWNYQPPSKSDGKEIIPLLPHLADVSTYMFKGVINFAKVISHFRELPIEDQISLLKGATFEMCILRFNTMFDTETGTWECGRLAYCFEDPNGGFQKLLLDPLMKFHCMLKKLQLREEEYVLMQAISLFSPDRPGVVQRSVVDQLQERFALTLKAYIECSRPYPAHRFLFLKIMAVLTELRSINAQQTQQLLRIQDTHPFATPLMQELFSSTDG
# Cytochrome P450 2C9 (Homo sapiens), sequence (P11712 whole entry, looked up): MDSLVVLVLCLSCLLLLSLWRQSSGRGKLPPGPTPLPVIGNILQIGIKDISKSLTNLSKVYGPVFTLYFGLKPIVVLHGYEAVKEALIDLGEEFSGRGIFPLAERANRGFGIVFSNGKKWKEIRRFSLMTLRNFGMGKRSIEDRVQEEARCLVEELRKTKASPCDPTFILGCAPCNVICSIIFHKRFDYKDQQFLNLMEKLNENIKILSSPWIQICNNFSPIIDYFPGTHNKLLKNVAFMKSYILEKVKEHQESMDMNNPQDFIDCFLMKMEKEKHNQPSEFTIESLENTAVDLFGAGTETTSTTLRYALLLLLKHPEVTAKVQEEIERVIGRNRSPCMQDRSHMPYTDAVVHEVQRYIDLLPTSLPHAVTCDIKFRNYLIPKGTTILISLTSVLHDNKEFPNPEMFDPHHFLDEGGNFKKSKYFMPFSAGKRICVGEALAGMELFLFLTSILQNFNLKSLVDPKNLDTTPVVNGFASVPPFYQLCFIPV
SMILES,outcome [1],Potency [2],outcome [3],Potency [4],Potency [5],Potency [6],outcome [7],Potency [8],Potency [9],Potency [10],Potency [11],Potency [12],Potency [13],outcome [14],Potency [15],max activation [16],outcome [17],Potency [18],Potency [16]
CCCC(C)=O,inactive,inactive,inactive,inactive,inactive,inactive,inactive,inactive,inactive,inactive,inactive,inactive,inactive,inactive,inactive,–,–,–,–
CC(C)(N)CO,inactive,–,–,inactive,inactive,inactive,inactive,inactive,60.9 µM (active) and inactive,inactive,–,–,inactive,inactive,inactive,–,–,–,–
O=c1[nH]c(=O)n([C@H]2CCCO2)cc1F,inactive,inactive,inactive,inactive,inactive,–,inactive,inactive,inactive,inactive,inactive,–,inactive,inactive,inactive,-0.0643% (inactive),inactive,inactive,–
O=C(O)[C@H](O)[C@@H](O)[C@H](O)[C@H](O)CO,inactive,–,–,inactive,inactive,–,inactive,inactive,inactive,inactive,89.2 µM (active),–,–,inactive,inactive,-0.835% (inactive) and -2.16% (inactive),inactive,inactive,–
CCc1cccc(C)c1N,inactive,inactive,inactive,inactive,inactive,–,inactive,inactive,59.2 µM (active) and inactive,inactive,68.8 µM (active) and 71 µM (active),inactive,39.9 µM (active),inactive,inactive,–,–,–,–
CCCCCCCC(=O)OC,inactive,inactive,–,inactive,inactive,inactive,inactive,inactive,inactive,inactive,inactive,inactive,inactive,inactive,inactive,–,–,–,–
O=C(CC(C(=O)OC1CCCCC1)S(=O)(=O)O)OC1CCCCC1 (centres undefined),inactive,–,–,inactive,inactive,inactive,inactive,inactive,26.9 µM (active),inactive,inactive,–,inactive,inactive,inactive,–,–,–,–
OCC(CO)(CBr)CBr,inactive,–,inactive,inactive,inactive,inactive,inactive,inactive,inactive,inactive,inactive,–,40.4 µM (active) and inactive,inactive,inactive,–,–,–,–
CSCCC=O,inactive,inactive,inactive,inactive,inactive,–,inactive,inactive,inactive,inactive,75.8 µM (active) and 7.1 µM (active),–,19 µM (active) and 4.48 µM (active),inactive,inactive,–,–,–,–
c1ccc(OCCOc2ccccc2)cc1,inactive,–,–,inactive,inactive,–,inactive,inactive,61.1 µM (active) and 24.3 µM (active),inactive,5.02 µM (active) and 5.03 µM (active),–,15.9 µM (active) and 20 µM (active),inactive,inactive,–,–,–,–
CCCCOC(=O)COc1ccc(Cl)cc1Cl,inactive,–,inactive,inactive,inactive,inactive,inactive,inactive,inactive,inactive,36 µM (active) and 39.9 µM (active),36 µM (active) and 35.6 µM (active),40.4 µM (active) and 39.9 µM (active),–,inactive,–,–,–,–
O=C(O)CCCCCCCCCCC(=O)O,inactive,–,–,inactive,inactive,inactive,inactive,inactive,inactive,35.9 µM (active) and 39.9 µM (active),32 µM (active) and 31.7 µM (active),–,inactive,inactive,inactive,–,–,–,–
COc1ccc(NC(C)=O)cc1N,inactive,–,–,inactive,inactive,inactive,inactive,inactive,–,inactive,39.8 µM (active) and 39.9 µM (active),–,17.8 µM (active) and 25.2 µM (active),inactive,inactive,–,–,–,–
Cc1cccc(O)c1,inactive,–,–,inactive,inactive,inactive,inactive,inactive,inactive,inactive,inactive,inactive,–,inactive,inactive,–,–,–,–
CCCCC(CC)COC(=O)CS (centres undefined),inactive,–,inactive,inactive,inactive,–,inactive,inactive,inactive,28.6 µM (active),25.5 µM (active) and inactive,64.1 µM (active) and 71 µM (active),64.1 µM (active) and inactive,inactive,40.4 µM (active),–,–,–,–
O=c1[nH]nnc2ccccc12,inactive,–,–,inactive,inactive,–,inactive,inactive,inactive,inactive,inactive,–,inactive,inactive,inactive,–,–,–,–
O=c1[nH]c(=O)n([C@H]2C[C@H](O)[C@@H](CO)O2)cc1Br,inactive,–,–,inactive,inactive,inactive,inactive,inactive,12.4 µM (active) and inactive,inactive,inactive,–,40.6 µM (active) and inactive,inactive,inactive,–,inactive,inactive,4.47 µM (active)
CCCCCC/C(C=O)=C\c1ccccc1,inactive,inactive,inactive,inactive,inactive,–,inactive,inactive,inactive,inactive,40.4 µM (active) and 20 µM (active),–,22.7 µM (active) and 8.94 µM (active),inactive,inactive,–,–,–,–
FC(F)(F)c1ccc(Cl)c(Cl)c1,inactive,inactive,–,inactive,inactive,inactive,inactive,inactive,inactive,inactive,inactive,–,–,inactive,inactive,–,–,–,–
O=P(OC(CCl)CCl)(OC(CCl)CCl)OC(CCl)CCl,inactive,–,–,39.8 µM (active) and inactive,inactive,30.5 µM (active),inactive,30.5 µM (active),34.2 µM (active) and 6.11 µM (active),39.7 µM (active) and 35.6 µM (active),7.06 µM (active) and 35.6 µM (active),35.4 µM (active) and 35.6 µM (active),35.4 µM (active) and 31.7 µM (active),inactive,706 nM (active) and 2.83 µM (active),–,–,–,–
CCCCCCCCCCCCc1ccccc1,inactive,–,inactive,inactive,inactive,inactive,inactive,inactive,inactive,inactive,inactive,inactive,inactive,–,inactive,–,–,–,–
O=C(O)c1ccc2c(c1)C(=O)OC2=O,inactive,inactive,inactive,inactive,inactive,–,inactive,inactive,inactive,inactive,inactive,–,inactive,inactive,inactive,–,–,–,–
CC(O)COCC(C)O (centres undefined),inactive,–,–,inactive,inactive,inactive,inactive,inactive,inactive,inactive,inactive,–,inactive,inactive,inactive,–,–,–,–
CN(C)CCC(c1ccccc1)c1ccccn1 (centres undefined),inactive,inactive,inactive,inactive,inactive,–,inactive,inactive,–,35.7 µM (active),inactive,inactive,40 µM (active) and inactive,inactive,inactive,-3.67% (inactive),–,–,–
C=C(C)C(=O)O[C@H]1C[C@@H]2CC[C@@]1(C)C2(C)C,inactive,inactive,inactive,inactive,inactive,–,inactive,inactive,inactive,inactive,17.7 µM (active) and inactive,inactive,inactive,inactive,inactive,–,–,–,–
OCCOCCOCCO,inactive,inactive,–,inactive,inactive,inactive,inactive,inactive,63.4 µM (active) and inactive,inactive,inactive,–,inactive,inactive,inactive,-2.18% (inactive),inactive,inactive,–
